TrxR1 inh: qHTS Assay for Inhibitors of Mammalian Selenoprotein Thioredoxin Reductase 1 (TrxR1): qHTS; AID 588453, 2011; Potency, µM (titrated, usually from 114 µM), hits mostly inhibitors; Thioredoxin reductase 1, cytoplasmic (Rattus norvegicus), O89049; hit rate 1% among 390,000; recombinant rTrxR1, NADPH fluorescence consumption, selenite substrate; further: nearly all actives have a fitted effect of over 65% in size
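Rat TrxR1 (90 nM in the dispensed reagent) was pre-reduced with 400 uM NADPH for 5 min at room temperature, then incubated with compound for 15 min. After 400 uM selenite was added, NADPH fluorescence (Ex 340/Em 450 nm) was followed for 8 min.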
TrxR1 substrate: qHTS Assay for Substrates of Mammalian Selenoprotein Thioredoxin Reductase 1 (TrxR1): qHTS; Thioredoxin reductase 1, cytoplasmic (Rattus norvegicus), O89049; purified TrxR1 substrate turnover, NADPH consumption readout; Potency, µM (top dose mostly 114 µM); hit rate 0.01% among 390,000; further: nearly all actives have a fitted effect of over 50% in size
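Rat TrxR1, dispensed at 90 nM, was prereduced with 400 uM NADPH (final) for 5 min at ~22 deg C, then incubated with compound 15 min before 400 uM selenite. A first-read NADPH fluorescence drop versus no-compound background flagged substrates.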
GLP1R ag: qHTS of GLP-1 Receptor Agonists. Glucagon-like peptide 1 receptor (Homo sapiens), P43220. HEK293 GLP-1R CRE-luciferase, luminescence, 4-6 h; cells express a hypersensitive GLP-1R form. Potency, µM (highest dose often 45.6 µM), actives largely listed as activators. hit rate 0.007% among 380,000. AID 624172, 2012
Target sequence (P43220 whole entry, looked up): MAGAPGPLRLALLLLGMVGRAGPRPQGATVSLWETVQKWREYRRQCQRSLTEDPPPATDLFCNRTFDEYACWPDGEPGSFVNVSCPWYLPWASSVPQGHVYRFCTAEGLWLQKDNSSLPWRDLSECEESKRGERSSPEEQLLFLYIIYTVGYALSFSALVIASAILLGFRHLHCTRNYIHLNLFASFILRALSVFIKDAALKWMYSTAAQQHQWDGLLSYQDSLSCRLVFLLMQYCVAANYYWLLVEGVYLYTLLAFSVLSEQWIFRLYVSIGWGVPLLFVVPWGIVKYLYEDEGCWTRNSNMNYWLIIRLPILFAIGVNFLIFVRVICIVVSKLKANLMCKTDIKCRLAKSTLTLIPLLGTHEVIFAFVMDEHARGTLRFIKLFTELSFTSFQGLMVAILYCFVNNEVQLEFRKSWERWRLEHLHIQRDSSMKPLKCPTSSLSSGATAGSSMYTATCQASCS
IDH1 R132H inh: qHTS for Inhibitors of mutant isocitrate dehydrogenase 1 (IDH1): qHTS. Isocitrate dehydrogenase [NADP] cytoplasmic (Homo sapiens), O75874. IDH1-R132H enzyme, NADPH consumption, diaphorase/resazurin fluorescence. Potency, µM (top dose mostly 76.6 µM), usual class: inhibitors. hit rate 0.093% among 390,000. AID 602179, 2012; further: nearly all actives have a fitted effect of over 65% in size
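IDH1-R132H (0.5 ug/mL) preincubated 30 min with compound, then NADPH (0.016 mM) and alpha-KG (2 mM) added; 80 min at RT, pH 7.5. Remaining NADPH coupled via diaphorase/resazurin to fluorescence (540/590 nm); concentration-response curves normalized to no-enzyme control.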
GLP1R cytotox: qHTS of GLP-1 Receptor Inverse Agonists: Cytotox Screen; Potency, µM (titrated, usually from 38.3 µM), usual class: inhibitors; hit rate 0.13% among 410,000; HEK293 cAMP-luciferase reporter cells, luminescence, 24 h;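 further: loss of luciferase light is scored as toxicity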
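A 23 nL compound transfer followed 12 hours of cell culture at 37 deg C; exposure then lasted 24 hr. Luciferase assay detection reagent was dispensed and plates read for luminescence after a 12 min room-temperature wait.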
GLP-1R inv ag: qHTS of GLP-1 Receptor Inverse Agonists (Inhibition Mode) | hit rate 1.6% among 410,000 | Potency, µM (top dose mostly 38.3 µM), hits mostly inhibitors | Glucagon-like peptide 1 receptor (Homo sapiens), P43220 | HEK293 GLP-1R CRE-luciferase, luminescence, 24 h; GLP-1R form is constitutively active | AID 624417, 2012; further: nearly all actives have a fitted effect of over 55% in size
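Constitutively active GLP-1R drives a cAMP-responsive luciferase in stably transfected HEK293 cells; test compounds are added after overnight (12 h) attachment and left 24 hr, and signal loss in luminescence marks inhibition.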
Each line names hits and unclear results; the compound was inactive in the other large screens. Sampled rows, rich in hits. Any-hit rate of the full collection: about 2.7%. The call rests on the fitted dose curve; in most records, active means well fitted curve in the direction sought with a large enough effect; inconclusive means small, poorly fitted or top-dose-only effect, or another doubt; inactive means no such curve, though single readings can be large; an effect the other way counts as inactive or inconclusive.

COc1cc2c(NC3CCN(C)CC3)nc(N3CCCN(C)CC3)nc2cc1OCCCN1CCCCC1	none (no result: GLP1R ag, IDH1 R132H inh, GLP1R cytotox, GLP-1R inv ag)
COc1ccc(N(CC(O)Cn2c3ccccc3c3ccccc32)S(=O)(=O)c2ccccc2)cc1 (stereo unspecified)	GLP-1R inv ag 11.2µM
CCOC(=O)C1=C(c2ccccc2)OC(N)=C(C#N)C1c1cccnc1 (stereo unspecified)	none
Cc1cc(C)n(CCCN2CCC(C(=O)Nc3cccc(-c4cccc(F)c4)c3)CC2)n1	GLP1R cytotox inconclusive, GLP-1R inv ag 7.1µM
COc1cc2nc(N3CCN(C)CC3)nc(NC3CCN(Cc4ccccc4)CC3)c2cc1OC	none (no result: GLP1R ag, IDH1 R132H inh, GLP1R cytotox, GLP-1R inv ag)
CCOc1ccccc1CN(CCc1ccc2c(c1)OCO2)Cc1cccc(OC)c1OC	GLP-1R inv ag inconclusive
COc1cc(-c2nc(-c3cccc(Cl)c3)c(-c3ccccc3)[nH]2)cc(OC)c1OC	GLP1R cytotox inconclusive, GLP-1R inv ag 3.5µM (no result: GLP1R ag)
NNC(=O)c1cccc(COc2ccc3c(c2)CCC3)c1	GLP-1R inv ag 1.12µM
CCCCN=C1NN=C(c2ccc3c(c2)OCCO3)CS1	GLP-1R inv ag 8.91µM
O=S(=O)(c1ccc(Cl)c(Cl)c1)c1snnc1-c1ccccc1	GLP1R cytotox inconclusive, GLP-1R inv ag 7.08µM
O=S(=O)(c1ccc2ccccc2c1)N1CCN(C(=S)Nc2ccc(F)cc2)CC1	GLP-1R inv ag inconclusive
Cc1ccc(S(=O)(=O)NC(C(=O)Oc2ccc3ccc(=O)oc3c2)c2ccccc2)cc1 (stereo unspecified)	TrxR1 inh 50.1µM
CCOC(=O)C1=NN(N=O)C2(CC(=O)N(c3cc(C)cc(C)c3)C2=O)C1 (stereo unspecified)	TrxR1 inh 16µM
Cc1[nH]nc2ncc(C(=O)c3ccccc3O)cc12	GLP-1R inv ag 10µM
CCCCC1(Br)C(=O)N(c2ccccc2)N(c2ccccc2)C1=O	TrxR1 inh 28.2µM
CSc1ccccc1C(=O)N(C)Cc1ccccc1	none
CCc1ccc2[nH]c(=O)c(CN(Cc3ccccc3)Cc3nnnn3Cc3ccco3)cc2c1	GLP-1R inv ag inconclusive
O=C(N/N=C(\CC(=O)c1cccs1)C(F)(F)F)c1cccnc1	GLP-1R inv ag 2.24µM
CC(C)c1nnc(NC(=O)CCS(=O)(=O)c2nc(-c3cccs3)cc(C(F)(F)F)n2)s1	TrxR1 inh 35.5µM, GLP1R cytotox inconclusive
O=C(Oc1ccc2ccc(=O)oc2c1)c1ccccc1	none
N#CC1=C(N)SC(N)=C(C#N)C1c1ccc([N+](=O)[O-])cc1	TrxR1 inh 50.1µM
CCOC(=O)/C=C/C(=O)OCC(=O)NCc1ccccc1	TrxR1 inh 25.1µM
COc1ccc(/C=C/C(=O)N(CC(C)C)CC(C)C)cc1Br	GLP-1R inv ag 11µM
Fc1ccc(N2N=C(c3cccs3)CC2c2ccccc2)cc1 (stereo unspecified)	GLP-1R inv ag 11µM
Cc1ccc(N2C(=O)C(Cl)=C(Nc3c(C)n(C)n(-c4ccccc4)c3=O)C2=O)cc1	TrxR1 inh 18µM
Cc1ccc(-n2nc(CO)c(C(=O)NCc3cccs3)n2)cc1C	none (no result: GLP1R ag)
COc1ccc(N(CC(=O)NCCSc2ccccc2)S(=O)(=O)c2ccccc2)c(OC)c1	GLP-1R inv ag 10µM
O=C(c1ccccc1)C(c1ccccc1)[n+]1csc2ccccc21 (stereo unspecified)	none (no result: GLP1R ag, IDH1 R132H inh, GLP1R cytotox, GLP-1R inv ag)
CC(=O)N/N=C/c1ccc([N+](=O)[O-])o1	none (no result: TrxR1 inh, TrxR1 substrate, IDH1 R132H inh, GLP1R cytotox, GLP-1R inv ag)
O=[N+]([O-])c1ccc(C=NNc2ccccc2)cc1	GLP-1R inv ag 5.01µM
CN(C)S(=O)(=O)N(CC(=O)NCCSc1ccccc1)c1ccccc1	none
OCC1(Cc2ccccc2Cl)CCN(C/C=C/c2ccccc2)CC1	GLP-1R inv ag 10µM
COc1cccc(/C=C/c2ccc3ccccc3[n+]2C)c1OC	none (no result: GLP1R ag, IDH1 R132H inh, GLP1R cytotox, GLP-1R inv ag)
Cn1c(=NC(=O)CCl)sc2ccccc21	TrxR1 inh 35µM, GLP1R cytotox inconclusive, GLP-1R inv ag inconclusive
O=S(=O)(c1ccc(F)cc1)N1CCN(c2nc(-c3cccc(Br)c3)nc3ccccc23)CC1	none (no result: GLP1R ag, IDH1 R132H inh, GLP1R cytotox, GLP-1R inv ag)
CN(C)C(=O)c1ccc(NC(=O)c2cc(-c3ccco3)nc3ccccc23)cc1	TrxR1 inh 40µM
Cc1ccc2cc(CN(Cc3nnnn3Cc3ccco3)CC3CCCO3)c(=O)[nH]c2c1C (stereo unspecified)	TrxR1 inh 25µM
CCOc1ccc(CNC(c2ccccc2)c2ccccc2)cc1	TrxR1 inh inconclusive, GLP-1R inv ag 7.1µM
C#CCOCCOCCOCCNc1nc(N2CCN(C(=O)CCCCCCCCCCNC(=O)[C@H](CCCCN)n3cc(CCO)nn3)CC2)nc(N2CCN(C(=O)CCCCCCCCCCNC(=O)[C@@H]([C@H](C)O)n3cc(C)nn3)CC2)n1	TrxR1 inh 50µM
COc1cc(/C=N/NC(=O)c2ccccc2O)ccc1OCC(=O)Nc1ccccc1	none
Cc1ccc(NC(=S)Nc2cccc3cnccc23)cc1C	GLP-1R inv ag inconclusive
CCCn1ccc2c(OCC(=O)Nc3ccc(OC)c(OC)c3)cccc2c1=O	none (no result: GLP1R ag)
O=C(NC(=S)Nc1ccc(Cl)c(C(=O)O)c1)c1cccc(COc2ccccc2)c1	TrxR1 inh 71µM
CCCC(=O)Nc1c(C(=O)N2CCN(c3ccccc3)CC2)oc2ccccc12	GLP-1R inv ag inconclusive (no result: GLP1R ag)
COc1ccc(Nc2ncnc3c2c(C)c(C)n3CCCN(C)C)cc1	GLP-1R inv ag 11.2µM
Cc1ccc2[nH]c(=O)c(CN(Cc3ccco3)Cc3nnnn3Cc3ccccc3)cc2c1	none (no result: GLP1R ag, IDH1 R132H inh, GLP1R cytotox, GLP-1R inv ag)
O=C(COC(=O)c1ccccc1NCCO)NCCc1ccccc1	none
COCCNC(=S)N/N=C(\C)c1cccc([N+](=O)[O-])c1	GLP1R cytotox inconclusive, GLP-1R inv ag inconclusive
O=C(Nc1ccc2nc3n(c(=O)c2c1)CCCCC3)c1ccccc1[N+](=O)[O-]	none
COc1cc(/C=N/NC(=O)CNC(=O)/C=C/c2ccco2)cc(OC)c1OC	TrxR1 inh inconclusive
CC(C)OC(=O)c1ccc(NCc2cc(O)ccc2O)cc1	GLP1R cytotox inconclusive, GLP-1R inv ag inconclusive

High-throughput results from PubChem BioAssay.
